Screening results: PubChem, NMMLSC
In the library only some 1.2% were active in any assay of this set; here they are far more common.
RGS4-Gao reg: human RGS4-Galphao interaction regulation; P09471; Multiplexed bead flow cytometry, RGS4-Galphao binding; actives lie on both sides; binding response (% of control), % at 10 µM; 220,000 tested, 0.33% active; AID 1415; in the data active = binding response below about 49% or above about 150%; inactive = in between;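 note: fluorescent Galphao activated with aluminum fluoride binding bead-coupled RGS4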
RGS16-Gao HTS: regulators of human RGS16-Galphao interaction; AID 1441; 220,000 tested, 0.38% active; binding response (% of control), % at 10 µM; bead-based flow cytometry RGS16-Galphao binding, fluorescence; actives lie on both sides;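 note: Galphao activated by GDP with aluminum fluoride before binding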
Target sequence (O15492 whole entry, looked up): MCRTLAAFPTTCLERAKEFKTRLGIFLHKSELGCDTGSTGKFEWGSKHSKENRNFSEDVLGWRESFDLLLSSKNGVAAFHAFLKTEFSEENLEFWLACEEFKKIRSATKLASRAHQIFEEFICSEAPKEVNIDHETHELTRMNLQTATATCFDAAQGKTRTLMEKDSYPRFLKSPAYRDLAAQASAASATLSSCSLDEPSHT
Target sequence (P09471 whole entry, looked up): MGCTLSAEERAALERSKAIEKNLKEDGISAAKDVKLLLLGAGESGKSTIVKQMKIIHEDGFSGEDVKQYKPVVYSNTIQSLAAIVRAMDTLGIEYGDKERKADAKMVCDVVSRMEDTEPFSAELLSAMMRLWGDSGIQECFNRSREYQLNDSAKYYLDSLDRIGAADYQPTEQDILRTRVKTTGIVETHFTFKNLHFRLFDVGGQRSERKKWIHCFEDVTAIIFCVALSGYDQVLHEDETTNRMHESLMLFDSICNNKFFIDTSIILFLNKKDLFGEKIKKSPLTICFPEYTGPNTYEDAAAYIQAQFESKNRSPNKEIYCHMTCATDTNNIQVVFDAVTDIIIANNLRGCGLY
GSH fluor: GSH bead compound fluorescence profile | GSH beads flow cytometry, compound fluorescence 488/530 nm; active compounds read high | fluorescence (KMESF) at 10 µM | 190,000 tested, 0.25% active | AID 1776; in the data active = fluorescence above about 89;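 note: glutathione beads carrying GST-tagged Bcl family fusion proteins plus one bare bead set; values are compound well signal with DMSO vehicle wells as background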
Avidin fluor: compound fluoresces at 488/530 nm on avidin beads | fluorescence (KMESF) at 10 µM | 220,000 tested, 0.38% active | compound fluorescence 488/530 nm, flow cytometry; active compounds read high; in the data active = fluorescence above about 47
RGS8-Gao reg: human RGS8-Galphao interaction regulation | response (percent of control binding), % at 10 µM | P09471 | 220,000 tested, 0.34% active | multiplexed bead flow cytometry, RGS8-Galphao binding; actives lie on both sides | AID 1423; in the data active = response below about 60% or above about 140%; inactive = in between;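 note: Galphao activated as the GDP aluminium fluoride complex binding bead-coupled RGS8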
RGS7-Gao reg: regulators of human RGS7-Galphao interaction. P09471. binding response (% of control), % at 10 µM. AID 1439. 220,000 tested, 0.35% active. Multiplexed bead flow cytometry, RGS7-Galphao binding; actives lie on both sides; in the data active = binding response below about 49% or above about 150%; inconclusive = no clear call, values can overlap the other calls; inactive = in between;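 note: fluorescent Galphao held in activated GDP-AlF4 state binding bead-coupled RGS7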
RGS4-Gao HTS: modulates binding between human RGS4 and Galphao. RGS4–Galpha-o binding response, % at 10 µM. AID 1504. 1,600 tested, 99% active. multiplexed bead flow cytometry, RGS–Galpha-o binding. shares compounds with RGS16-Gao HTS;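 note: fluorescently labeled Galpha-o bound to GDP with aluminium fluoride binding biotinylated RGS beads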
Biotin-avidin: interferes with biotinylated probe binding to avidin beads; shares compounds with RGS16-Gao HTS; 1,700 tested, under 10 active; streptavidin beads, fluorescein-biotin binding, flow cytometry; AID 1783; inhibition, % at 10 µM;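 active = inhibition above 50%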;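 note: median green fluorescence of gated singlet beads compared with DMSO control wells; 0% = DMSO wells and 100% = complete loss of bead fluorescence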
RGS8-Gao confirm: RGS8-Galphao interaction regulation, single point confirmation. shares compounds with RGS16-Gao HTS. bead-based flow cytometry RGS8-Galphao binding, fluorescence; actives lie on both sides. binding response (% of control), % at 10 µM. 1,700 tested, 3% active. AID 1836; in the data active = binding response below about 72% or above about 130%; inactive = in between;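 note: Galphao activated as GDP AlF4 complex before binding bead RGS8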
RGS7-Gao single: RGS7-Galphao interaction regulation, single point confirmation; shares compounds with RGS16-Gao HTS; bead-based flow cytometry RGS7-Galphao binding; actives lie on both sides; response (percent of control binding), % at 10 µM; 1,700 tested, 7.8% active; in the data active = response below about 75% or above about 130%; inactive = in between;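 note: fluorescent Galphao activated with GDP and aluminum fluoride binding bead-coupled RGS7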
RGS16-Gao conf: confirmation of regulators of human RGS16-Galphao interaction | shares compounds with RGS16-Gao HTS | bead-based flow cytometry, RGS16-Galphao binding; actives lie on both sides | response (% of control binding), % at 10 µM | 1,700 tested, 4% active | AID 1838; in the data active = response below about 74% or above about 130%; inactive = in between;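 note: Galphao activated as the GDP aluminium fluoride complex binding bead-coupled RGS16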
RGS4-Gao single: RGS4-Galphao interaction regulation, single point confirmation; RGS4-Galphao binding, multiplexed bead flow cytometry; actives lie on both sides; AID 1840; binding response (% of control), % at 10 µM; shares compounds with RGS16-Gao HTS; 1,700 tested, 4% active; in the data active = binding response below about 74% or above about 130%; inactive = in between
RGS19-Gao single: confirmation of regulators of human RGS19-Galphao interaction; shares compounds with RGS16-Gao HTS; bead-based flow cytometry RGS19-Galphao binding; actives lie on both sides; response (percent of control binding), % at 10 µM; 1,700 tested, 5% active; in the data active = response below about 50% or above about 160%; inactive = in between;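 note: 100% = no compound control and 0% = blank background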
* marks the source's active call; other numbers are inactive results; ? = inconclusive; / = no result given; [ ] = another dose, or the depositor's remark. Unless noted, the rule behind the calls is not given here.

SMILES	RGS4-Gao reg	RGS16-Gao HTS	GSH fluor	Avidin fluor	RGS8-Gao reg	RGS7-Gao reg	others
CCC(=NCCOc1ccc(Cl)cc1)c1c(O)n(C)c(=O)n(C)c1=O	144.1	174.7	31	59*	83.8	131.9
COc1cccc(C(=O)C2CCCN(Cc3ccc4nsnc4c3)C2)c1 (stereo unspecified)	72.3	89.1	17	2	48.3*	25.6*	RGS4-Gao HTS=72.3*;Biotin-avidin=-0.2;RGS8-Gao confirm=108.8;RGS7-Gao single=118.5;RGS16-Gao conf=110.9;RGS4-Gao single=107.1;RGS19-Gao single=105.6
CC(=O)NC(Cc1ccc(N(CCCl)CCCl)cc1)C(=O)NC(CC(C)C)C(=O)O (stereo unspecified)	97.4	109.0	14	11	100.4	96.3
CCOC(=O)C1=C(NC(=S)NC(=O)c2ccccc2)c2ccccc2CC12CCCC2	104.0	93.8	6	0	97.0	103.4
COP(=O)(NC(=O)C(Cl)(Cl)Cl)OC	115.6	106.6	/	81*	107.4	?
CC(C)n1cc(C(=O)N(CC(=O)NC2CCCC2)Cc2ccccc2)cn1	107.2	106.4	22	68*	104.3	126.9
CCC(=NCCN1CCCCC1)c1c(O)n(C)c(=O)n(C)c1=O	106.6	114.6	33	15	102.8	104.0
O=c1[nH]c(=S)n(Cc2ccc(F)cc2)c(O)c1C=NCC1CCCO1 (stereo unspecified)	100.4	107.2	35	16	105.6	99.0
CC(Cc1ccccc1)[n+]1cc(/N=C(\N)[O-])on1 (stereo unspecified)	111.6	99.6	15	10	103.7	109.1
OC(Cn1c2ccccc2c2ccccc21)C[n+]1cccc2ccccc21 (stereo unspecified)	122.7	101.9	49	78*	97.4	153.5*[activator]	RGS4-Gao HTS=122.7*;Biotin-avidin=-1.8;RGS8-Gao confirm=102.4;RGS7-Gao single=141.1*[activator];RGS16-Gao conf=103.1;RGS4-Gao single=131.8*[activator];RGS19-Gao single=199.0*[activator]
O=c1[nH]c(=O)n(Cc2ccccc2)c(O)c1/C=N/NCCO	101.2	97.8	/	10	100.9	?
O=c1[nH]c(=S)n(Cc2ccc(F)cc2)c(O)c1/C=N/N1CCCCC1	108.3	60.5	35	487*	99.8	112.3
O=c1c2ccccc2nc(-c2ccco2)n1-c1cccnc1	104.1	103.2	273*	8	104.1	100.2
CC(Cc1ccccc1)[n+]1cc(/N=C(\[O-])Nc2ccccc2)on1 (stereo unspecified)	102.5	102.8	26	57*	102.5	110.2
Cc1nc2ccccc2c(=O)n1-c1cccnc1	106.5	102.2	49	8	102.4	101.0
Cc1ccc(S(=O)(=O)N(c2cc(Cl)c(O)c(Cl)c2)P(=O)(OC(C)C)OC(C)C)cc1	103.5	103.3	11	10	102.7	?
O=c1c2ccccc2nc(-c2ccco2)n1-c1ccccn1	105.8	104.8	261*	7	101.6	101.2
O=C(Cc1ccccc1)OCn1nnc2ccccc2c1=O	102.4	49.6	126*	4	88.5	101.7
